# From publication PMC4336329 (PLoS ONE, 2015)
# The campaign covered roughly 310,000 compounds. About 14,000 (4.5%) showed an effect of 50% or more. Effects have a minus sign here. The sample holds strong results, similar compounds and a random draw of the others, so the mix is not that of the screen.
# Biological target: human ether-à-go-go-related gene (hERG) potassium channel (human, UniProt Q12809)
# Experiment: primary screen, population patch clamp on CHO cells stably expressing hERG; higher = less effect of the substance
# 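Further: peak tail current of the secondary pulse compared with the same well before compound.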
# Chain of human ether-à-go-go-related gene (hERG) potassium channel (Q12809 whole entry, looked up): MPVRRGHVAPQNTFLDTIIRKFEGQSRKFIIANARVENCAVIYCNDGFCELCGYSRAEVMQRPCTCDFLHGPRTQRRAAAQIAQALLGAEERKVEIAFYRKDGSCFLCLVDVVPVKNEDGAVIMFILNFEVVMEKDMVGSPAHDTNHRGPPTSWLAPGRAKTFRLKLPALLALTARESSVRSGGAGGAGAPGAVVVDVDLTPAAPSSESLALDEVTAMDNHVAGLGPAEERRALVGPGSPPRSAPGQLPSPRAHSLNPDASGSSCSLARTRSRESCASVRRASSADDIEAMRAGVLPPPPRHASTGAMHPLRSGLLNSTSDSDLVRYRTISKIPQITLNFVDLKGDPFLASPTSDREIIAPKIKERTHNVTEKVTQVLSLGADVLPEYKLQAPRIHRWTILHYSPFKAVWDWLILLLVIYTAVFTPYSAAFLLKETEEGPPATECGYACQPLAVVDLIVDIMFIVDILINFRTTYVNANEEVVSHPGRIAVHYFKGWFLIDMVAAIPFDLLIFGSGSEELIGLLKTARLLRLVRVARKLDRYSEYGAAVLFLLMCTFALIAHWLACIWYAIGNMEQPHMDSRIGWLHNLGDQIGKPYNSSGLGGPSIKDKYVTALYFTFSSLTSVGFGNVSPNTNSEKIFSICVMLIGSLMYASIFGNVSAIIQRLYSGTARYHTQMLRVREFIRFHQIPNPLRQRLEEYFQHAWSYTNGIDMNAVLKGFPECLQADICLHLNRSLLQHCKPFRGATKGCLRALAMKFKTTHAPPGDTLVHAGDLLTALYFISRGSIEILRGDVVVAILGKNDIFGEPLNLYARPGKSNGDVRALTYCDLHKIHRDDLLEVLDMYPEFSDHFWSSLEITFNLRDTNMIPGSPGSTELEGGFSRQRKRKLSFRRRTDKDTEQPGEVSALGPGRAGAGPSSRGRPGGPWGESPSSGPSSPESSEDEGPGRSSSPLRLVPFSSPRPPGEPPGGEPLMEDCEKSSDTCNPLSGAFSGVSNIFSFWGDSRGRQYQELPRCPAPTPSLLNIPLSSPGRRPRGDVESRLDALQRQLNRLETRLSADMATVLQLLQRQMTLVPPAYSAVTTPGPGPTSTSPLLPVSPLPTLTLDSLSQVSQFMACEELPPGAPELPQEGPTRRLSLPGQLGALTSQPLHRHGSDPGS
row,Structure (SMILES),"hERG current change (%, negative = inhibition) at 10uM [%]"
1,COc1ccccc1OCCCCCCN1CCOCC1.O=C(O)C(=O)O,0.0271
2,O=C(O)c1cc([N+](=O)[O-])ccc1NCc1ccccn1,12.7
3,O=C(CC1S/C(=N/N=C/c2cccs2)NC1=O)Nc1ccc(Cl)cc1 (centres unmarked),-3.86
4,O=C(c1ccc2c(c1)OCCO2)N1CCN(c2ncc(C(F)(F)F)cc2Cl)CC1,-41.3
5,CCN1/C(=C/C=C/C=C/C=C/c2sc3ccccc3[n+]2CC)Sc2ccccc21.[I-],-49.5
6,CC(=O)N1CCN=C1SCc1ccccc1,19.1
7,C/C(=N\NC(=O)c1ccccc1O)c1cccc(NC(=O)c2ccccc2)c1,-0.335
8,O=C(NCC(c1cccnc1)N1CCN(c2ccccc2)CC1)OCc1ccccc1 (centres unmarked),-45.9
9,COc1cccc(C2C(=O)N(C3CCCCC3)CC(=O)N2Cc2ccc(F)cc2)c1 (centres unmarked),-43.8
10,COc1ccc(CNC(=O)CSc2nnc(C)c(=O)[nH]2)cc1,18.2
11,COc1ccc(-c2cc3c(=O)n(CC(=O)NCCCN4CCC(Cc5ccccc5)CC4)ncn3n2)cc1,-72.4
12,COc1ccc(C(=O)N(c2ccc(C)cc2)C2C=CS(=O)(=O)C2)cc1OC (centres unmarked),9.79
13,COc1ccc(N(CC(=O)NCc2ccc(Cl)cc2)S(=O)(=O)c2c(C)n[nH]c2C)cc1,-57.4
14,COC(=O)c1cc(C(=O)N2CCN(C(=O)c3ccco3)CC2)cc([N+](=O)[O-])c1,-66.7
15,Cc1ccccc1S(=O)(=O)Cc1ccc(C(=O)NCCN2CCN(Cc3ccccc3)CC2)o1,-61.9
16,CC1CCN(S(=O)(=O)N2CCC(C(=O)NCCc3ccccc3)CC2)CC1,2.8
17,COc1cc(CN2CCN(CC#Cc3ccccc3)CC2CCO)cc(OC)c1 (centres unmarked),-1.09
18,c1ccc(CCN(Cc2ccccc2)Cc2nc(C3CC3)no2)cc1,10.2
19,CCOC(=O)N1CCN(C(=O)C2CC(=O)N(c3ccc(OC)cc3)C2c2ccc(OC)cc2)CC1 (centres unmarked),-13.2
20,CC(C)C(=O)Nc1c(-c2ccc(Cl)cc2)c(=O)c2ccccc2n1C,20.9
21,O=C(O)/C=C\C(=O)O.c1ccc(C(OCCN2CCN(c3ncccn3)CC2)c2ccccc2)cc1,-65.9
22,CN(C)S(=O)(=O)NCC1CCCN(Cc2cc3ccccc3s2)C1 (centres unmarked),-6.37

row,Structure (SMILES),"hERG current change (%, negative = inhibition) at 10uM [%]"
1,Cc1ccc(N2CCN(c3ccc(C)cc3)C2c2cccnc2)cc1,17.6
2,Cc1ccc(C)c(NC(=O)C(c2ccccc2)N2CCOCC2)c1 (centres unmarked),-10.6
3,CCc1noc(C)c1C(=O)N1CCCC(CCC(=O)NCc2ccc(F)c(F)c2)C1 (centres unmarked),-0.135
4,COCCn1c(SC2CCOC2=O)nc2ccccc2c1=O (centres unmarked),-31
5,O=S(=O)(Nc1ccc2c(c1)OCCO2)c1c(F)cccc1F,3.4
6,CCc1nnc(NC(=O)CSc2ncc(-c3ccccc3)[nH]2)s1,2.52
7,COc1ccc(F)cc1C(=O)C1CCCN(C(=O)CSc2ccccn2)C1 (centres unmarked),-7.26
8,Cn1cc([C@@H]2C[C@H]3CN(C4CCCC4)C(=O)[C@]34CCCN24)c(-c2ccccc2)n1,-18.5
9,Cc1cc(C(=O)Nc2ccccc2)oc1C,7.57
10,CCn1ccnc1CNCc1cn(-c2cc(C)ccc2C)nc1-c1ccccc1,-69.3
11,O=C(CN1CCN(CC(=O)Nc2ccccn2)CC1)Nc1ccccn1,-36
12,CCN1/C(=C/C(C)=C/c2sc3ccccc3[n+]2CC)Sc2ccccc21.[I-],-78.8
13,O=C(CNc1ccc2ccccc2c1)N/N=C/c1ccc(OC(=O)/C=C/c2ccco2)cc1,22.7
14,Cc1cc(NC(=O)COC(=O)CSc2nc3cc(Cl)ccc3n2Cc2ccccc2)no1,-19.9
15,O=C(c1ccc(=O)n(Cc2ccccc2)n1)N1CCN(C/C=C/c2ccccc2)CC1,-51.9
16,CCN1CCSc2ccc(C(=O)Nc3ccc(NC(C)=O)cc3)cc21,1.22
17,Cc1nnc2n1-c1ccc(Br)cc1C(c1ccccc1Cl)=NC2,-21.1
18,c1ccc(Cn2c(CN3CCCC3)nc3ccccc32)cc1,-64.6
19,O=C(CN1CCN(S(=O)(=O)c2ccc(Br)cc2)CC1)Nc1ccc(F)cc1,-67.8
20,CN(C)c1ccc(S(=O)(=O)N2CCCCC2)cc1NC(=O)C1CSC2(C)CCC(=O)N12 (centres unmarked),-22.3
21,Cc1nc(N2CCN(C(=O)c3cccs3)CC2)c2c3c(sc2n1)CCCC3,-63.8
22,COc1ccccc1-c1csc(NC(=O)c2cc(-c3cccs3)nc3ccccc23)n1,8.88

row,Structure (SMILES),"hERG current change (%, negative = inhibition) at 10uM [%]"
1,O=C(Nc1ccc(Br)cc1Cl)c1cnccn1,5.88
2,CNc1ccc(Br)cc(C(=O)/C=C/c2cccc(OC)c2)c1=O,-1.19
3,Nc1nc2n(n1)C(=O)CC(c1ccccc1[N+](=O)[O-])N2 (centres unmarked),41.7
4,O=C(O)CC(CC(=O)Nc1ccc2ccccc2n1)c1ccccc1 (centres unmarked),9.58
5,COc1ccc2c(C)c(CCC(=O)NC3CC3)c(=O)oc2c1C,14.4
6,COc1ccc(NC(=O)c2ccco2)cc1NC(=O)c1cccc(OC(C)C)c1,-96.7
7,CC(C)(C)CN1CCNC(=O)C1CC(=O)NCCN1CCCc2ccccc21 (centres unmarked),0.68
8,CN(c1ccc(C(=O)NC2CCCC2)cc1)S(=O)(=O)c1ccc(Cl)cc1,16.2
9,CCOc1ccc(CCNC(=O)C2CCCN(c3ncnc4c3nc3n4CCCCC3)C2)cc1 (centres unmarked),-58.6
10,O=C(O)CNc1nc(Cl)ccc1[N+](=O)[O-],6.24
11,CN1CCN(c2ccccc2NC(=O)c2cccc([N+](=O)[O-])c2)CC1,-80.1
12,COc1ccccc1/C=N/Nc1nccnc1Cl,-11.5
13,O=C(Nc1ccccc1N1CCCC1)c1ccc(Cl)cc1Cl,8.88
14,COc1ccc(C(=O)C2CCCN(Cc3ccc(F)cc3F)C2)cc1F (centres unmarked),-29.8
15,COc1cc2ncc(C(=O)c3ccccc3)c(N3CCN(Cc4ccccc4)CC3)c2cc1OC,-12.9
16,CCOC(=O)N1CCN(C(=O)c2ccc3c(c2)NC(=O)C(N2CCOCC2)S3)CC1 (centres unmarked),-4.6
17,C/C(O)=C(\C#N)P(=O)(c1ccccc1)c1ccccc1,11.6
18,COc1ccc(OC)c(S(=O)(=O)Nc2cccc3ccc(O)cc23)c1,6
19,O=C(/C(=N\Nc1ccc([N+](=O)[O-])cc1)Sc1nnnn1-c1ccccc1)c1ccccc1,17.9
20,Cn1nc(C(=O)Nc2ccc(Cl)c(S(=O)(=O)N3CCOCC3)c2)c2ccccc2c1=O,-9.05
21,Cc1ccc(C(=O)N2CCCC(c3nc4c(nnn4Cc4ccccc4)c(=O)[nH]3)C2)cc1 (centres unmarked),-62.4
22,CCc1nc(SCC(=O)NCCc2ccccc2)n[nH]1,-3.42

row,Structure (SMILES),"hERG current change (%, negative = inhibition) at 10uM [%]"
1,S=C(Cc1ccc(-c2ccccc2)cc1)N1CCOCC1,-11.9
2,Cc1cc(C(=O)N(C)CC2CCCN(CCc3ccc(F)cc3)C2)c(C)o1 (centres unmarked),-75.7
3,COc1ccc2c(c1OC)C(=O)N(c1ncn[nH]1)C2,13.5
4,O=C(COC(=O)c1cc([N+](=O)[O-])ccc1N1CCOCC1)c1ccccc1Cl,-2.75
5,CC(C)NC(=O)COc1coc(CN2CCN(C(=O)c3ccco3)CC2)cc1=O,10.3
6,CCCC(c1nnnn1CC1CCCO1)N1CCN(c2ccccc2)CC1.Cl (centres unmarked),-4.74
7,CN(C(=O)COC(=O)c1cn(-c2ccccc2)nc1-c1ccccc1)C1CCS(=O)(=O)C1 (centres unmarked),-16.6
8,CCn1c(Cc2cccs2)nnc1SCC(=O)NC1CC1,-1.49
9,Cc1cc(/C=N/NC(=O)c2nn(C)cc2Cl)c(C)n1-c1cccc(Br)c1,8.09
10,Cc1ccc(SCC(=O)OCC(=O)NCc2cccs2)cc1,5.8
11,COc1ccccc1/C=C/C(=O)NCC(=O)N/N=C/c1ccccc1[N+](=O)[O-],-36.9
12,COCCC(=O)N1CCCC(C(=O)c2ccccc2SC)C1 (centres unmarked),13.1
13,CC1(C)C=Cc2cc3ccc(=O)oc3cc2O1,3.51
14,O=C(NC1CCCCC1)N1CCN(c2ccccc2)CC1,-0.0694
15,CCOC(=O)[C@H]1[C@H]2COc3ccc(Cl)cc3[C@@H]2N2C(=O)c3cc(Cl)ccc3NC(=O)[C@@]12C,3.59
16,Cc1ccc(S(=O)(=O)Nc2ccc(-c3nc4ccc(C)cc4s3)cc2)cc1,2.32
17,CN(C)S(=O)(=O)c1cccc(C(=O)NCCNC(=O)c2cccc(S(=O)(=O)N(C)C)c2)c1,15.9
18,CCN(CC(=O)Nc1c(F)cccc1F)C(=O)Cc1ccccc1,-1.53
19,Cc1cc(=O)n2c3ccccc3n(C)c2n1,9.7
20,CCCCC(CC)C(=O)Nc1ccc(Nc2ccccc2)cc1 (centres unmarked),-12.8
